This is an account of results in PubChem BioAssay AID463173 (ICCB-Longwood Screening Facility, Harvard Medical School, 2010).

Each structure is given as a SMILES string. Screen size: about 52,000 compounds; about 4,300 (8.3%) were called active. Cut-off read from the data, not from the text of the source: active = survival mostly below about 52% (no sharp cut-off); inactive = mostly above about 56%. What follows is part of a selection rich in actives, with near analogues and random picks from the rest.

This test relates to DeltatarO mutant. Kind of test: growth inhibition of S. aureus wild type versus tarO mutant, primary screen, teichoic acid synthesis inhibitors, RN4220, OD600 (AID 463173). As to conditions: OD600, 18 h, stronger effect = lower value, screened at 18.75 µg/mL (by protocol).
As to `COc1ccc(NC(=O)C2CCN(S(=O)(=O)c3ccc4[nH]c5c(c4c3)CCCCC5)CC2)cc1`, the survival was 113% (inactive).

Take `N#Cc1cc2nc3c(nc2cc1C#N)-c1cccc2cccc-3c12`: the survival is 85% (inactive).

Regarding `COc1cccc(OCc2cc(=O)n3c(-c4ccccc4)csc3n2)c1`, the survival was 74% (inactive).

On to `O=C(CSc1nccn1Cc1ccc(Cl)cc1)Nc1nc2ccccc2s1`, for which the survival was 32% (active).

Consider `CCn1c(-c2ccc(S(=O)(=O)N3CCOCC3)cc2)csc1=Nc1ccc(C)c(Cl)c1`, for which the survival was 73% (inactive).

For `COc1ccc(NC(=O)Cc2csc(C)n2)cc1`, the survival is 47% (inactive).

In the case of `CC(C)NC(=O)C1CCC(Cn2c(=O)c3sccc3n(CC(=O)Nc3ccccc3)c2=O)CC1` (centres undefined), the survival was 74% (inactive).

With `Cc1ccc(C(=O)COC(=O)CCCC(=O)Nc2cc(C(F)(F)F)ccc2Cl)cc1C`, the survival is 54% (inactive).

In the case of `CC(C)(C)OC(=O)N1CCC(c2c(C(=O)NCc3ccco3)cnn2-c2ccc(F)cc2)CC1`, the survival is 88% (inactive).

As for `COc1cc(C2C(C(=O)Nc3ccc(Cl)cc3)=C(C)Nc3nc(SC)nn32)cc(OC)c1OC` (centres undefined), the survival is 64% (inactive).

For the molecule `Cc1ccc(N2CC(NC(=O)c3cc4ccccc4o3)CC2=O)cc1` (centres undefined), the survival is 99% (inactive).

For the molecule `COc1ccc(N2CCN(C(=O)Cn3nc(Cc4cccnc4)c4ccccc4c3=O)CC2)cc1`, the survival is 108% (inactive).

Turning to `Cc1ccccc1Cn1c(COc2ccc(Cl)cc2)nc2ccccc21`, the survival was 114% (inactive).

In the case of `CCCN1C(=O)CN(C2CCCCCC2)C(=O)C1c1ccc(OCC)c(OC)c1` (centres undefined), the survival is 109% (inactive).

In the case of `CC(=O)c1cccc(NC(=O)CSc2nc3c(=O)n(C)c(=O)n(C)c3n2C)c1`, the survival was 79% (inactive).

For `CCOc1ccc(NC(=O)CC2C(=O)N(c3ccc(Cl)cc3)C(=O)N2Cc2cccs2)cc1` (centres undefined), the survival is 81% (inactive).

For the molecule `Cc1cc(N2CCOCC2)cc(C)[n+]1[O-]`, the survival was 90% (inactive).

As to `Cc1ccc(C2=Nc3ccccc3N=C(c3ccc(F)cc3)C2)c(O)c1`, the survival was 60% (inactive).

Regarding `O=c1c(=O)n(-c2cccc(Cl)c2)ccn1Cc1cccc(F)c1`, the survival is 66% (inactive).

Turning to `COc1ccc(CN(Cc2ccco2)C(=O)COc2ccccc2Cl)cc1`, the survival is 51% (inactive).

Take `COC(=O)C1(C)NC(c2ccc(OC)cc2)C2C(=O)N(c3ccccc3)C(=O)C21` (centres undefined): the survival was 80% (inactive).

With `Cc1ccc2c(=O)cc(C(=O)Nc3sc4c(c3C(=O)NCc3ccccc3)CCCC4)oc2c1C`, the survival is 89% (inactive).

For `CCN1CCN(c2c(S(=O)(=O)c3ccc(Cl)cc3)cnc3ccccc23)CC1`, the survival was 77% (inactive).

Take `COc1ccc(N2CC(NC(=O)C(c3ccccc3)c3ccccc3)CC2=O)cc1OC` (centres undefined): the survival is 90% (inactive).

`CC(C)(C)c1nn(-c2ccccc2)c2[nH]c(=O)c(CNc3ccc4c(c3)OCO4)cc12`: the survival is 86% (inactive).

In the case of `CCc1ccc(CN2CCc3nc(Nc4ccccc4)ncc3C2)cc1`, the survival was 84% (inactive).

Consider `CCN(CC)c1ccc(NC(=O)c2cc(CN3CCCC3)on2)c(C)c1`, for which the survival is 102% (inactive).

Regarding `CCc1ccc(S(=O)(=O)c2nnn3c2nc(N2CCC(C(N)=O)CC2)c2cc(Cl)ccc23)cc1`, the survival was 69% (inactive).

For the molecule `Cc1c(C(=O)Nc2cccc(F)c2)sc2nc(-c3cc4ccccc4oc3=O)[nH]c(=O)c12`, the survival was 37% (active).

Turning to `Cc1ccc(CNC(=O)C2CCCN(Cc3nc(-c4cccc(C)c4)oc3C)C2)cc1` (centres undefined), the survival was 41% (inactive).

In the case of `CC(C)COc1cccc(C(=O)Nc2ccc(-c3nc4ncccc4o3)cc2)c1`, the survival is 65% (inactive).

As to `COC(=O)c1ccc(Cl)cc1NC(=O)NC(C)c1c(-n2cccc2)sc(C)c1C` (centres undefined), the survival is 19% (active).

With `O=C(O)CCCn1c(=O)oc2ccccc21`, the survival is 96% (inactive).

Take `Cc1cc2nc(-c3ccc(Br)cc3)cc(C(F)(F)F)n2n1`: the survival is 37% (active).

Take `CCCS(=O)(=O)N1CCCC(C(=O)NCCCOC)C1` (centres undefined): the survival is 77% (inactive).

Consider `Cc1csc2nc(COC(=O)c3cccc(NC(=O)COc4ccc(Cl)cc4)c3)cc(=O)n12`, for which the survival was 94% (inactive).

`Cc1ccc(N2C(=O)CSC23C(=O)N(CC(=O)NCCc2ccccc2)c2ccccc23)cc1C` (centres undefined): the survival was 95% (inactive).

With `CCOc1ccccc1NC(c1nnc(-c2ccccc2)o1)c1ccc(F)cc1Cl` (centres undefined), the survival was 1% (active).

On to `CCOc1ccc(-c2cn3c(n2)sc2cc(C(=O)NCCCN4CCCCCC4)ccc23)cc1`, for which the survival was -2% (active).

Turning to `CCCCn1c(=N)n(CCOc2ccccc2OC)c2ccccc21`, the survival is 56% (inactive).

In the case of `O=C(C1CCC(Cn2c(=O)c3sccc3n(Cc3ccccc3)c2=O)CC1)N1CCCCC1` (centres undefined), the survival is 78% (inactive).

As for `COc1ccc(CCNC(=O)c2ccc(Cn3c(=O)c4ccccc4n(Cc4ccccc4Cl)c3=O)cc2)cc1OC`, the survival is 80% (inactive).

Consider `COc1cccc(-n2c(C)nc3cc(C(=O)O)ccc32)c1`, for which the survival was 177% (inactive).

Turning to `C#CCn1cc(/C=C(/C#N)C(=O)Nc2ccccc2)c2ccccc21`, the survival is 54% (inactive).

Regarding `COc1ccc(NC(=O)c2ccco2)cc1NC(=O)c1ccccc1[N+](=O)[O-]`, the survival was 49% (inactive).

On to `COc1cccc(CNC(=O)CCS(=O)(=O)c2cc3c4c(c2)CCN4C(=O)CC3)c1`, for which the survival was 68% (inactive).

Regarding `CSc1nc2c(c(=O)[nH]1)C(c1cccc(F)c1F)CC(=O)N2` (centres undefined), the survival is 111% (inactive).

As to `Oc1ccc(NCc2ccccc2OCc2ccccc2Cl)cc1`, the survival was 52% (active).

For the molecule `CCOC(=O)c1cc(-c2ccccc2)n(CC(=O)NCc2ccccc2OC)c1C`, the survival is 101% (inactive).

Turning to `O=C(Cn1c(=O)n(-c2ccccc2)c(=O)c2ccc(C(=O)NCc3ccc4c(c3)OCO4)cc21)Nc1ccc(F)cc1`, the survival is 64% (inactive).

As for `COc1cc(/C=C(\C#N)c2nc3ccc(C)cc3[nH]2)ccc1OCc1ccc(C)cc1`, the survival is 59% (inactive).

On to `COc1ccc(-c2nnn(CC(=O)Nc3sc4c(c3C#N)CCCC4)n2)cc1`, for which the survival was 98% (inactive).

Regarding `CC(C)C(=O)N1CCC(CN=CC2=C(O)CC(C)(C)CC2=O)CC1`, the survival is 52% (active).

As for `CC(=O)c1ccc(NC(=O)COc2ccccc2-c2nc(-c3ccccc3)no2)cc1`, the survival was 48% (inactive).

On to `c1ccc(NCc2ccncc2)cc1`, for which the survival was 83% (inactive).

Turning to `Cc1c(C(=O)Nc2ccc(-n3c(C)nc4ccccc4c3=O)cc2)cccc1[N+](=O)[O-]`, the survival was 99% (inactive).

As to `Cc1cc(C)nc(NC(N)=NC(C)c2ccccc2)n1` (centres undefined), the survival is 20% (active).

In the case of `O=C(NCc1ccccc1Cl)c1cc2cccc3c2n1CCS3`, the survival is 115% (inactive).

Regarding `COc1ccc2[nH]c(=O)c(CN(CCO)S(=O)(=O)c3ccc(Cl)c(C(F)(F)F)c3)cc2c1`, the survival was 98% (inactive).

Take `COc1ccc2c(c1)-c1nc(NC(=O)c3cc(Cl)ccc3OC)sc1CC2`: the survival is 69% (inactive).

With `CCNC(=S)N1CCC(NC(=O)C23CC4CC(CC(C4)C2)C3)CC1`, the survival is 80% (inactive).

For the molecule `O=C(c1cccc(Cl)c1)N1CCC(c2nc3c(nnn3Cc3ccc(F)cc3F)c(=O)[nH]2)CC1`, the survival is 11% (active).

As to `COc1ccc(NC(=O)c2cc3c(s2)-c2c(C)cccc2OC3)c(OC)c1`, the survival is 51% (active).

Regarding `CCc1ccccc1NC(=O)Cn1c(=O)ccc2cc(S(=O)(=O)N3CCCC3)ccc21`, the survival is 46% (active).

In the case of `CCSc1oc(-c2ccco2)nc1S(=O)(=O)c1ccc(Br)cc1`, the survival is 54% (inactive).

Consider `COc1ccc(OCC(=O)Nc2ccc(-c3nc4cc(Cl)ccc4o3)cc2)cc1`, for which the survival is 134% (inactive).

As for `CCc1ccccc1NC(=O)Cn1c(=O)c2cccn2c2ccc(F)cc21`, the survival is 83% (inactive).

With `COC(=O)c1ccc(NC(=O)CN(Cc2ccccc2)S(=O)(=O)c2ccc(C)cc2)cc1`, the survival is 42% (active).

For `Cc1ccc(C)c(NC(=O)c2ccc3c(c2)CCN3S(C)(=O)=O)c1`, the survival was 105% (inactive).

For the molecule `CCOc1ccc2nc(Cl)c(C3CC(c4ccc(OC)cc4)=NN3S(C)(=O)=O)cc2c1` (centres undefined), the survival was 127% (inactive).

As to `CCOC(=O)CSc1ncnc2sc3c(c12)CCC3`, the survival was 96% (inactive).

On to `Nc1nonc1-c1nc2ccccc2n1Cc1c(Cl)cccc1Cl`, for which the survival is 50% (inactive).

For the molecule `CCN(C(=O)c1cc2c(=O)oc3ccc(C)cc3c2s1)c1ccccc1C`, the survival is 63% (inactive).

Consider `CC(C)(C)c1cc(CN2CCOCC2)c(C(=O)O)o1`, for which the survival is 92% (inactive).

Take `COc1ccc(CCNC(=O)c2cc3c(-c4ccccc4F)nn(C)c3s2)c(OC)c1`: the survival is 85% (inactive).

With `O=C(CC(c1ccccc1)c1ccccc1)N1CCN(Cc2ccc3c(c2)OCO3)CC1`, the survival was 67% (inactive).

On to `CCc1ccc2ncc3c(-c4ccccc4)nn(-c4ccccc4)c3c2c1`, for which the survival is 5% (active).

`CCOC(=O)C1CCN(C(=O)c2ccc3c(=O)n4nc(Nc5ccccc5)sc4nc3c2)CC1`: the survival is 117% (inactive).

Regarding `COc1ccccc1C1c2c(-c3ccc(Cl)cc3)n[nH]c2C(=O)N1c1ccc(C)cc1` (centres undefined), the survival was 79% (inactive).

With `COc1ccc(NC(=O)CCCSc2nc(-c3ccco3)cc(C(F)(F)F)n2)cc1OC`, the survival was 45% (inactive).

Regarding `COc1ccc(C2=NC(C)(C)N(CC(=O)Nc3ccc(F)c(F)c3)C2=O)cc1`, the survival is 92% (inactive).

As to `CC(C)(C)n1nnnc1CN1CCC(NC(=O)Nc2ccc(F)cc2)CC1`, the survival was 102% (inactive).

As to `COc1ccccc1N1CCN(c2cc(C)nc3nc(-c4ccc(Cl)cc4)nn23)CC1`, the survival is 38% (active).

As to `CCOc1cc(CNC(=O)C2CCN(c3nc4ccccc4[nH]3)CC2)cc(OCC)c1OCC`, the survival was 20% (active).

`CSc1nc(NC(N)=S)nc(NC(C)C)n1`: the survival is 76% (inactive).

On to `N#Cc1c(N)nc2c(c1-c1ccccc1)CCCC2`, for which the survival is 102% (inactive).

In the case of `Cc1ccc(-c2nc3sc(CCNC(=O)c4ccc(Br)o4)c(C)n3n2)cc1`, the survival is 84% (inactive).

On to `COCCN(C(=O)C1CC1)c1nnc(-c2cccc(C)c2)s1`, for which the survival was 98% (inactive).

Take `O=C(c1cc(-c2ccccc2O)on1)N1CCCCC1`: the survival was 40% (active).

In the case of `COc1ccc(C2CC(=O)N(Cc3ccc(F)cc3)c3ccccc3S2)cc1OC` (centres undefined), the survival was 100% (inactive).

As for `Cc1cccc(NC(=O)c2ccc(N(Cc3ccccc3)S(C)(=O)=O)cc2)c1`, the survival was 48% (active).

As to `Cc1c(C(=O)N2CCCCCC2)c(S(=O)(=O)Nc2ccc(OC(F)(F)F)cc2)c(C)n1C`, the survival was 113% (inactive).

Regarding `COc1ccc(-n2c(=O)c3c4c(sc3n3c(SCCC(C)C)nnc23)COC(C(C)C)C4)cc1` (centres undefined), the survival is 59% (inactive).

`Cc1cccc(-c2cc3nc(C)cc(NCCCn4ccnc4)n3n2)c1`: the survival was 88% (inactive).
